Compound activity as filed in PubChem.
GLS inhibitor = blocks human kidney-isoform glutaminase activity | O94925 | GLS enzymatic activity, qHTS titration | Potency, µM (series often up to 45.5 µM), for inactives: at the top dose activity change, negative = inhibition, most hits filed as inhibitors | 410,000 compounds, 0.21% hits | AID 624170; also: % is scaled to controls: 0 for no effect and ±100 for the full control effect
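Two-point fluorescence kinetic (t0, 30 min RT) for hKGA; glutamate detected via glutamate oxidase–HRP–Amplex Red. Substrate: 1 mM L-glutamine solution; buffer 45 mM KH2PO4, pH 8.2.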
Pol iota inh = DNA polymerase iota (human) inhibition. Pol iota fluorescent replication assay, 10 min. Potency, µM (top dose mostly 115 µM), without a hit: at the highest dose activity, negative = inhibition, hits mostly inhibitors. 390,000 compounds, 1% hits. Q9UNA4
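Pol iota at 10 nM preincubated 15 min with compounds at room temperature; reaction started with fluorescent substrate, 50 nM final. Fluorescence read kinetically at 0 and 10 min; buffer-only wells as negative control.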
GCN5L2 inh = blocks human GCN5L2 histone acetyltransferase; Potency, µM (top dose mostly 58.9 µM), without a hit: top-dose activity change, negative = inhibition, most hits filed as inhibitors; 390,000 compounds, 0.21% hits; GCN5L2 HAT assay, ThioGlo1 CoA-SH fluorescence; Q92830; also: % is scaled to controls: 0 for no effect and ±100 for the full control effect
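Preincubate 20nM GCN5L2 with compound 15 min, RT → add 50uM ThioGlo1 + 75uM H3(1-25) + 70uM acetyl-CoA → read fluorescence 0 and 20 min. Primary qHTS; fluorescent artifacts likely.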
POLB inh = inhibitors of human DNA polymerase beta; P06746; Pol beta primer extension/strand displacement, fluorescence kinetic; Potency, µM (titrated, usually from 114 µM), for the others: top-dose activity change, negative = inhibition, usual class: inhibitors; 340,000 compounds, 1.3% hits; AID 485314; also: % is scaled to controls: 0 for no effect and ±100 for the full control effect
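Reaction started by 50 nM substrate onto compound-treated Pol beta (10 nM, 15 min preincubation, room temperature); plates read at 0 min and 10 min. Normalized concentration-effect data fitted by four-parameter Hill equation.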
POLH inh = inhibitors of human DNA polymerase eta; recombinant Pol eta, fluorescent DNA replication assay; Potency, µM (series often up to 114 µM), for inactives: top-dose activity change, negative = inhibition, most hits filed as inhibitors; 390,000 compounds, 1.2% hits; AID 588591; also: % is scaled to controls: 0 for no effect and ±100 for the full control effect
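Fluorescent replication assay: 50 nM final substrate added after a 15 min room-temperature compound preincubation with 10 nM enzyme. Signal taken at 0 min and again at 10 min.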
Pol kappa inh = blocks human DNA polymerase kappa activity; purified Pol kappa, fluorescent DNA synthesis assay, 10 min; Q9UBT6; 400,000 compounds, 0.53% hits; Potency, µM (series often up to 107 µM), inactives show at the highest dose activity, negative = inhibition, hits mostly inhibitors; also: % is scaled to controls: 0 for no effect and ±100 for the full control effect
Target sequence (Q9UBT6 whole entry, looked up): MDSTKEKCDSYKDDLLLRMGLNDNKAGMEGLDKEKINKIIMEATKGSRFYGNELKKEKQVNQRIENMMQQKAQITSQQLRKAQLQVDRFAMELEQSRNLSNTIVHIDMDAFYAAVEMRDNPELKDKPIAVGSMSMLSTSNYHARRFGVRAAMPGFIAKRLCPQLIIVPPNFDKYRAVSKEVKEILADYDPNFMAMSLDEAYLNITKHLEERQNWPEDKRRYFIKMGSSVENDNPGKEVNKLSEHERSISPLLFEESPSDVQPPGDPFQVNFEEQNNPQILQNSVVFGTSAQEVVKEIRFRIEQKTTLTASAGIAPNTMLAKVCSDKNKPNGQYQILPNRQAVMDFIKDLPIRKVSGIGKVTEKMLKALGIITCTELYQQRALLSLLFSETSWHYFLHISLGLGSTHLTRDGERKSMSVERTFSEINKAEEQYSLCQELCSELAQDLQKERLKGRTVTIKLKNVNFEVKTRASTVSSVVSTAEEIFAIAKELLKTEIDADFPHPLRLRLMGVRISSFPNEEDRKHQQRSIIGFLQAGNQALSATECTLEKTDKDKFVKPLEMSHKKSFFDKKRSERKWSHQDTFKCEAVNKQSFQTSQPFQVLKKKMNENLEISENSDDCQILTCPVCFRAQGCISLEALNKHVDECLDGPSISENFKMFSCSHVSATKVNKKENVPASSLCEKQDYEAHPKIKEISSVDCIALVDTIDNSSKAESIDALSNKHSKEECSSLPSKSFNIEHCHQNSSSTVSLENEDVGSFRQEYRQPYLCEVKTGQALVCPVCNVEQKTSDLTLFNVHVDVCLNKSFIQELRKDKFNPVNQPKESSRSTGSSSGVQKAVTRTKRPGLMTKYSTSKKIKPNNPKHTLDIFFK
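Inhibition of 10 nM Pol kappa is measured by a fluorescent read-out at 0 and 10 min following addition of 50 nM substrate (final), with a 15-min room-temperature compound preincubation.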
The depositor's hits bear a star; ? = inconclusive; . = no result given; ! = a repeat was not active; [ ] = remark or other dose. Compounds with a hit are over-represented: about 2.4% of the library has one in this group of screens. Calls follow the shape of the dose curve; as a rule, active = well fitted inhibition curve with a large enough effect; inconclusive = small, poorly fitted or top-dose-only effect, or another doubt; inactive = no such curve, though single readings can be large or run the other way. Potency is read from the fitted curve at half-maximal effect.

SMILES	GLS inhibitor	Pol iota inh	GCN5L2 inh	POLB inh	POLH inh	Pol kappa inh
CN1CCc2nc3sc(C(=O)C45CC6CC(CC(C6)C4)C5)c(N)c3cc2C1	-1%	0%	6%	50µM*	?	?
COc1ccc(CNCCCSc2nnnn2-c2ccccc2)cc1	2%	21%	-9%	15%	-17%	-3%
COc1cc(/C=C2/CCC/C(=C\c3cc(O)c(OC)c(Cl)c3)C2=O)cc(Cl)c1O	-16%	?	-7%	1%	?	-12%
Cc1ccc(NC(=O)c2cccc(NC(=O)/C=C/c3ccco3)c2)cc1C	9%	?	6%	?	?	-18%
COc1ccc(/C=C2\COc3ccccc3C2=O)cc1OC	-26%	25µM*	-10%	7%	?	-6%
Cc1ccc(C)c(NC(=O)CCCn2nc(C)c3sc4ccccc4c3c2=O)c1	-1%	31%	-5%	5%	-17%	2%
Cc1ccc(NC(=O)CN2C(=O)S/C(=C\c3cc(C)n(-c4ccc(C(=O)O)cc4)c3C)C2=O)cc1	-15%	?	-7%	79µM*	79µM*	-5%
CCC(=O)N1c2ccccc2CC1C(=O)NCCc1ccccc1 (stereo unspecified)	-11%	22%	2%	-19%	-3%	-6%[60.1 µM]
COCCN(C(=O)COC(=O)/C=C/c1ccc(C)o1)c1c(N)n(Cc2ccccc2)c(=O)[nH]c1=O	-1%	79µM*	-4%	-6%	-11%	-7%
Cc1ccc(C(=O)OCC(=O)NC2CCCc3ccccc32)o1 (stereo unspecified)	5%	7%	-1%	.	-15%	-14%
O=c1oc2c3c4c(cc2s1)CCCN4CCC3	-9%	11µM*	-11%	22µM*	?	?
Brc1ccc(C2=CC(c3cccs3)n3ncnc3N2)cc1 (stereo unspecified)	?	?	?	50µM*	?	-24%
Cc1cc(Cl)ccc1OCC(=O)OC(C)C(=O)N(C)C (stereo unspecified)	84%	50µM*	-2%	?	?	-17%
CCCCn1c(SC(C)C(=O)c2ccc(OC)cc2)nc2cc(S(N)(=O)=O)ccc21 (stereo unspecified)	4%	-8%	-11%	1%	-8%	-15%
CSc1nsc(/C=C/Nc2ccc(O)cc2C)c1C#N	-3%	25µM*	-12%	0%	-17%	-28%
O=C(O)c1cc(S(=O)(=O)Nc2ccc3oc(=O)sc3c2)ccc1O	11%	?	-9%	50µM*	14µM*	?
CCC(=O)N1CCc2cc(Br)cc(S(=O)(=O)N3CCCC(C(=O)NCc4cccc(OC)c4)C3)c21 (stereo unspecified)	-10%	12%	3%	6%	3%	-27%
O=C(Nc1cccc(N2C(=O)C3C4C=CC(C4)C3C2=O)c1)c1cccs1 (stereo unspecified)	0%	35%	-7%	1%	-18%	-2%
CCCCCCc1c(C)c2ccc(OCC(=O)N3CCC[C@H]3C(=O)O)c(C)c2oc1=O	12%	89µM*	-14%	2%	79µM*	-30%
CC(=O)c1c(C)oc2ccc(NS(=O)(=O)c3ccc(O)c(C(=O)O)c3)cc12	?	?	-8%	?	25µM*	-29%
O=C(CSc1nc(-c2ccco2)nc2cc(=O)[nH]n12)Nc1ccccc1F	1%	?	-25%	?	-4%	-29%
CC1=C(C(=O)Nc2ccccc2)C(c2ccccn2)n2ncnc2N1 (stereo unspecified)	-19%	40%	.	41%	-17%	-7%
O=[N+]([O-])c1ccc(Sc2ccncn2)c([N+](=O)[O-])c1	0%	.	.	.	50µM*	.
Cc1cc(O)cc2c1O[C@](C)(CCC(=O)O)CC2	.	-6%	.	.	.	9%
CO/N=C(\C(=O)N[C@@H]1C(=O)N2C(C(=O)O)=C(CSc3nc(=O)c(O)nn3C)CSC12)c1csc(N)n1 (stereo partly specified)	.	25µM*	3%	14µM*	11µM*	?
SMILES	GLS inhibitor	Pol iota inh	GCN5L2 inh	POLB inh	POLH inh	Pol kappa inh
CCOc1ccc(N=C2NC(=O)S/C2=C\c2ccc(N(C)C)cc2)cc1	-1%	?	-2%	3%	79µM*	-5%
COc1ccc(CCN(C)CCC(=O)Nc2cc(C)ccc2C)cc1OC	11%	6%	1.6µM*	-4%	-12%	-13%
Cc1nn2c(=O)cc(COc3ccc(/C=C(\C#N)C(=O)Nc4ccccc4C)cc3)nc2s1	3%	20µM*	-14%	?	-24%	?
O=C(CSc1ncnc2c1oc1ccccc12)NCc1ccco1	-2%	?	-2%	32µM*	-16%	-15%
O=C(Cn1ncn2c(cc3sccc32)c1=O)NCCc1ccccc1	-3%	17%	-7%	34%	-2%	7%
O=c1cc(-c2ccc(O)cc2)oc2ccc(O)cc12	4%	35%	-24%	23%	-10%	-9%[60.1 µM]
COc1ccc(C2C(C(=O)Nc3cccnc3)=C(C)Nc3nc(-c4ccc(OC)c(OC)c4)nn32)cc1 (stereo unspecified)	-16%	-16%	-4%	?	-8%	5%
CCN1CCN(C(c2ccc(SC)cc2)c2c(O)cc(C)n(Cc3ccco3)c2=O)CC1 (stereo unspecified)	5%	?	-7%	1%	-6%	-12%[60.1 µM]
COc1cc(N2Cc3ccccc3C2)ccc1C=O	7%	?	-2%	11µM*	?	-23%
Cc1cc(/C=C2\SC(=S)NC2=O)c(C)n1-c1ccccc1	0%	?	-21%	?	50µM*	?
Cn1cc(-c2cc3n(n2)CCC(=O)N3CCCC(=O)Nc2ccccc2Cl)c2ccccc21	-7%	?	-18%	?	-2%	-10%[60.1 µM]
O=C(CS(=O)CC(=O)Nc1cnc2ccccc2c1)Nc1ccc(Cl)cc1 (stereo unspecified)	-6%	?	-12%	50µM*	?	-29%
CCOC(=O)c1c(S(=O)(=O)NCC(=O)Nc2ccc(F)cc2C)c(C)n(C)c1C	-10%	11%	-2%	-22%	79µM*	2%[60.1 µM]
O=C(c1ccc2c(c1)OCCO2)N1CCN(S(=O)(=O)c2c(F)cccc2F)CC1	-2%	29%	-1%	.	-23%	6%
COc1ccc(Nc2nc3c(S(=O)(=O)c4ccc(Br)cc4)nnn3c3ccsc23)c(OC)c1	-1%	-2%	-17%	8%	11%	-4%
O/N=C(/C[n+]1cccc(Br)c1)c1ccc2ccccc2c1	.	35%	.	.	.	-5%
Cc1c2ccccc2nc2c(F)c(NC(C)C)c(F)c(F)c12	5%	18µM*	-13%	3%	-3%	?
Cc1oc(-c2ccc(Cl)cc2)cc1-c1nn2c(-c3ccco3)nnc2s1	.	.	-14%	20µM*	.	.
C/C(=N/Nc1ccc(C(=O)O)cc1)c1ccc(O)c(O)c1O	3%	-13%	1%	22µM*	?	-27%
COc1ccc(C(=O)n2cnc3ccccc32)cc1	-3%	18%	0%	83%	-14%	4%
CC(=O)Nc1ccc(S(=O)(=O)N2CCSC2c2ccco2)cc1 (stereo unspecified)	-1%	111%	-17%	1%	-9%	-6%
O=c1c2ccccc2sn1-c1ccc(S(=O)(=O)N2CCOCC2)cc1	.	17%	.	.	.	10%
Cc1ccc(NC(=O)c2c(C)oc3ccc(O)c(CN4CCCC4)c23)c(C)c1	8%	-1%	2%	13%	-16%	4%
O=c1c2ccccc2cnn1Cc1nnc(-c2cccs2)o1	-2%	?	-9%	45µM*	-7%	-9%
COC(=O)Cc1c(C)c2cc3c(c(C)c2oc1=O)OCN(CCc1ccc(OC)cc1)C3	6%	12%	32µM*	2%	5%	0%
